Consider nine compounds from PubChem BioAssay (NCI).

What all share (experiment): NCI-60 one-dose screen, 48 h (100 = growth as untreated, 0 = no growth, -100 = all killed)
For one assay, the system named is RPMI-8226 leukemia. To be noted: 10 µM unless noted.
The test system of the next assay is OVCAR-8 ovarian. Particulars: 10 µM unless noted.
Another assay deals with OVCAR-5 ovarian. Particulars: 10 µM unless noted.
In a further assay the test system is OVCAR-4 ovarian. To be noted: 10 µM unless noted.
The subject of another assay is SK-OV-3 ovarian. Particulars: 10 µM unless noted.
The next assay concerns IGROV1 ovarian. Particulars: 10 µM unless noted.
Another assay deals with OVCAR-3 ovarian. To be noted: 10 µM unless noted.
The test system of a further assay is HS 578T breast. To be noted: 10 µM.
In another assay the test system is NCI/ADR-RES ovarian. To be noted: 10 µM unless noted.
For another assay, the system named is BT-549 breast. Particulars: 10 µM unless noted.
For another assay, the system named is MDA-MB-435 melanoma. Particulars: 10 µM unless noted.
A further assay relates to SW-620 colon. Particulars: 10 µM unless noted.
For a further assay, the system named is MCF7 breast. Particulars: 10 µM unless noted.
Another assay relates to KM12 colon. To be noted: 10 µM unless noted.
In a further assay the test system is HCT-116 colon. To be noted: 10 µM unless noted.
The test system of the next assay is HCC-2998 colon. Particulars: 10 µM unless noted.
Another assay concerns T-47D breast. Particulars: 10 µM unless noted.

The panel holds about 83,000 compounds, 20% with a hit somewhere; the sample as a whole holds those more often.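 Assay: single dose, 48 h. Readout: percent growth (0 = no net growth; negative = cell death). Active: <10.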 Unmarked numbers belong to inactive results. Active and inactive are the calls of the source.

Take `CCCCCCCCCCCC1=NC(C)(C)CN1C(C)(C)CO`: the growth with RPMI-8226 leukemia is 1.29% (active); with OVCAR-8 ovarian, 69.4%; in the assay with OVCAR-5 ovarian, 73.2%; in the assay with OVCAR-4 ovarian, 64.4%; in the assay on SK-OV-3 ovarian, 73.8%; in the assay on IGROV1 ovarian, 53.2%. Further, the growth in the assay on OVCAR-3 ovarian was 76.7%; in the assay on HS 578T breast, 81.2%; in the assay with NCI/ADR-RES ovarian, 65%; in the assay on BT-549 breast, 76.6%; in the assay on MDA-MB-435 melanoma it was -25.2% (active); with SW-620 colon, 10.8%. For the same compound, the growth in the assay with MCF7 breast is 24.3%; with KM12 colon, -10.2% (active).

For the compound `C#CC[C@@H]1C[C@]2(C)[C@H]3CC[C@@H]4[C@H]5C(C(=C)C)CC[C@]5(C(=O)NCCN(CCN)CCN)CC[C@@]4(C)[C@]3(C)CC[C@H]2C(C)(C)[C@H]1OC(C)=O` (stereo partly drawn), the growth in the assay on RPMI-8226 leukemia is 58.3%; with OVCAR-8 ovarian, 72.1%; with OVCAR-5 ovarian, 63.3%; in the assay with OVCAR-4 ovarian, 21.7%; in the assay with SK-OV-3 ovarian, 105%; with IGROV1 ovarian, 98%. Further, the growth was 48.7% in the assay on OVCAR-3 ovarian; 115% with HS 578T breast; 95.4% in the assay with NCI/ADR-RES ovarian; 110% with BT-549 breast; 84.8% in the assay with MDA-MB-435 melanoma; 15.2% with SW-620 colon. In addition, the growth with MCF7 breast was -59.9% (active); in the assay on HCT-116 colon, 2.57% (active); with HCC-2998 colon, 81.1%; in the assay on KM12 colon, 60%.

For `CC(=O)N1N=C(c2ccc(C)cc2)CC1c1cn(-c2ccccc2)nc1-c1cccc(Nc2ccnc3cc(Cl)ccc23)c1` (stereo not drawn), the growth in the assay on RPMI-8226 leukemia was -11% (active); with OVCAR-8 ovarian, 46.4%; with OVCAR-5 ovarian, 133%; in the assay with SK-OV-3 ovarian, 114%; in the assay with IGROV1 ovarian it was 48.9%; in the assay with OVCAR-3 ovarian, 84.7%. In addition, the growth is 80.3% with HS 578T breast; 23.4% in the assay on T-47D breast; 87.3% in the assay with BT-549 breast; 13.8% in the assay with MDA-MB-435 melanoma; 27.2% with SW-620 colon; 24.8% in the assay on MCF7 breast. For the same compound, the growth was 6.87% (active) with HCT-116 colon, 102% in the assay on HCC-2998 colon and 72.5% in the assay with KM12 colon.

As for `CC1=NC(c2ccc(Cl)cc2)C2=C(N1)/C(=C/c1ccc(Cl)cc1)CCC2` (stereo not drawn), the growth in the assay with RPMI-8226 leukemia is -1.96% (active); with OVCAR-8 ovarian, 79%; in the assay with OVCAR-5 ovarian it was 114%; with SK-OV-3 ovarian it was 109%; in the assay with IGROV1 ovarian it was 98.8%; with OVCAR-3 ovarian, 104%. Also, the growth in the assay on HS 578T breast is 97.9%; in the assay with NCI/ADR-RES ovarian it was 98%; in the assay on T-47D breast, 82.5%; with BT-549 breast, 66%; in the assay with MDA-MB-435 melanoma, 22.4%; with SW-620 colon, 82.1%. Also, the growth with MCF7 breast is 31.3%; with HCT-116 colon it was -39.9% (active); in the assay on HCC-2998 colon, 41.5%; in the assay on KM12 colon it was 38%.

Regarding `CCCCC(CCc1ccccn1)C(=O)c1ccccc1` (stereo not drawn), the growth is 106% in the assay with RPMI-8226 leukemia; 112% in the assay with OVCAR-8 ovarian; 109% in the assay with OVCAR-5 ovarian; 110% with OVCAR-4 ovarian; 110% in the assay on SK-OV-3 ovarian; 101% in the assay on IGROV1 ovarian. The growth with OVCAR-3 ovarian was 116%; in the assay on HS 578T breast, 112%; in the assay with T-47D breast, 100%; with BT-549 breast, 108%; with MDA-MB-435 melanoma, 111%; in the assay on SW-620 colon, 112%. The growth with MCF7 breast was 105%; with HCT-116 colon, 109%; in the assay on HCC-2998 colon, 111%; in the assay on KM12 colon it was 136%.

In the case of `COc1ccc(Nc2ncnc3c2sc2nc(C)cc(C)c23)cc1`, the growth with RPMI-8226 leukemia is 101%; in the assay on OVCAR-8 ovarian, 95%; in the assay on OVCAR-5 ovarian, 93.1%; with SK-OV-3 ovarian, 118%; in the assay on IGROV1 ovarian, 99.4%; in the assay with OVCAR-3 ovarian, 113%. Also, the growth with HS 578T breast is 93%; in the assay on NCI/ADR-RES ovarian, 108%; in the assay on T-47D breast it was 89.6%; in the assay with BT-549 breast, 104%; in the assay with MDA-MB-435 melanoma it was 98.7%; in the assay with SW-620 colon, 108%. Moreover, the figures for the growth in the assay on MCF7 breast, in the assay with HCT-116 colon and with KM12 colon were 80.1%, 90.4% and 96.7%, respectively.

As to `COc1ccc(/C=C/C(=O)c2ccc(NC(=O)CSc3nnc(-c4ccc(OC)cc4)n3-c3ccccc3)cc2)cc1`, the growth in the assay with RPMI-8226 leukemia is 77.5%; in the assay on OVCAR-8 ovarian, 92.2%; with OVCAR-5 ovarian it was 108%; with OVCAR-4 ovarian, 100%; in the assay with SK-OV-3 ovarian, 100%; in the assay with IGROV1 ovarian, 111%. Moreover, the growth with OVCAR-3 ovarian is 103%; in the assay on HS 578T breast it was 91.2%; with NCI/ADR-RES ovarian, 102%; in the assay with BT-549 breast it was 99.7%; in the assay on MDA-MB-435 melanoma, 98.3%; in the assay with SW-620 colon, 102%. Further, the growth was 77.1% in the assay with MCF7 breast, 4.27% (active) with HCT-116 colon, 104% in the assay with HCC-2998 colon and 102% in the assay with KM12 colon.

As for `C=CCn1c(C)nc2cc(Nc3nc(Nc4ccc5nc(C)n(CC=C)c5c4)nc4ccccc34)ccc21`, the growth in the assay with RPMI-8226 leukemia was 98.8%; with OVCAR-8 ovarian, 98.9%; in the assay with OVCAR-5 ovarian it was 107%; in the assay with OVCAR-4 ovarian, 99.5%; in the assay with SK-OV-3 ovarian it was 104%; with IGROV1 ovarian, 102%. Also, the growth in the assay with OVCAR-3 ovarian was 108%; in the assay with HS 578T breast it was 100%; with NCI/ADR-RES ovarian it was 101%; with T-47D breast it was 96%; in the assay on BT-549 breast, 106%; in the assay on MDA-MB-435 melanoma it was 108%. The growth with SW-620 colon is 106%; in the assay with HCT-116 colon, 98.9%; with KM12 colon, 109%.

For `CCCCCCCCCCCCCC(=S)NCCCC[C@H](NC(=O)OCc1ccccc1)C(=O)Nc1ccccc1`, the growth is 32% with RPMI-8226 leukemia; 40.3% with OVCAR-8 ovarian; 89.5% with OVCAR-5 ovarian; 54.6% with OVCAR-4 ovarian; 78.2% with SK-OV-3 ovarian; 54% in the assay with IGROV1 ovarian. Besides, the growth was 22.1% in the assay with OVCAR-3 ovarian; 61.1% in the assay with HS 578T breast; 34.8% with NCI/ADR-RES ovarian; 107% in the assay on BT-549 breast; 51.4% in the assay with MDA-MB-435 melanoma; 32.7% in the assay on SW-620 colon. The growth with MCF7 breast is 42.4%; in the assay on HCT-116 colon it was 25%; in the assay with KM12 colon, 25.9%.
